According to PubChem BioAssay (EPA / NIEHS):
Results filed as inconclusive are left out. The source made the active and inactive calls. Rule for the calls, unless noted: active = hit-call score of the fitted dose curve at least 0.9, where 1 is the maximum; inactive = score below 0.9.

Legend:
[1] = read-out: E-selectin (Homo sapiens) (UniProt P16581); experiment: BSK_SAg_Eselectin: BioMAP Diversity Plus: SAg Assay for Eselectin Biomarker Activity (AID 2283091); conditions: primary human HUVEC with PBMC; actives raise or lower the signal
How it was run: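 Primary human endothelial cells and peripheral blood mononuclear cells were co-cultured and exposed to chemical for 24 hours. E-selectin levels were then quantified by ELISA, with bidirectional curve fitting normalised to DMSO controls.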

[2] = read-out: Monokine induced gamma interferon (MIG), CXCL9 (gene 4283); experiment: BSK_SAg_MIG: BioMAP Diversity Plus: SAg Assay for Monokine induced gamma interferon (MIG) Biomarker Activity (AID 2283092); conditions: primary human HUVEC with PBMC; actives raise or lower the signal
How it was run: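 Endothelial cells and PBMC were co-cultured, exposed to test chemicals, and sampled 24 h later. MIG was measured by ELISA, and responses were fitted in both directions relative to DMSO.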

[3] = BSK_SAg_PBMCCytotoxicity: PBMC Cytotoxicity Assessment in the BioMAP Diversity Plus: SAg Assay (AID 2283093); conditions: primary human HUVEC with PBMC;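 note: PBMC viability measured as Alamar Blue reduction fluorescence at 546/580 nm; fitted both ways against DMSO so a hit may be loss or gain of signal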;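 for AC50: PBMC superantigen activated with SEB plus TSST-1 one hour after compound addition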
How it was run: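 Alamar Blue reduction (6 h, 546/580 nm) reports PBMC cytotoxicity after 90 h superantigen activation (SEB, TSST-1; 20 ng/mL final each) with 1 h compound pre-treatment. Gain or loss of signal fitted versus DMSO.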

[4] = read-out: Interleukin-8 (IL8), CXCL8 (gene 3576); experiment: BSK_SAg_IL8: BioMAP Diversity Plus: SAg Assay for Interleukin-8 (IL8) Biomarker Activity (AID 2283094); conditions: primary human HUVEC with PBMC; actives raise or lower the signal
How it was run: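 Primary human endothelial cells with PBMC, exposed 24 h; IL-8 determined by ELISA, analysed bidirectionally relative to DMSO.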

[5] = BSK_SAg_Proliferation: Cell Proliferation Assessment in the BioMAP Diversity Plus: SAg Assay (AID 2283095); conditions: primary human HUVEC with PBMC;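 note: relative cell number as total protein by SRB absorbance in sub-confluent culture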
How it was run: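 A human primary co-culture of umbilical vein endothelium and blood mononuclear cells receives compound; relative cell number is quantified at 96 h by SRB staining and 560 nm absorbance, with DMSO-referenced bidirectional curve fitting.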

[6] = BSK_SAg_SRB: Viability Assessment in the BioMAP Diversity Plus: SAg Assay (AID 2283096); conditions: primary human HUVEC with PBMC;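 note: cells read one day after compound addition; hits may be either gain or loss of signal compared with DMSO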
How it was run: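 This overt-cytotoxicity endpoint quantifies protein in human endothelial/PBMC co-cultures at 24 h using SRB absorbance (560 nm) after trichloroacetic acid fixation. Values reflect signal change from the DMSO negative control, fitted bidirectionally.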

[7] = target: human CYP1A1, CYP1A1 (gene 1543) (UniProt P04798); experiment: NVS_ADME_hCYP1A1: NovaScreen (NVS) CYP450-related Enzyme Activity (ADME) Assay for human CYP1A1 (AID 2283100; active = hit-call score of the fitted dose curve at least 0.9, where 1 is the maximum)
Method: NVS_ADME_hCYP1A1 is a biochemical, single-readout assay that uses extracted gene-proteins in a cell-free assay. Measurements were taken 1 hour after chemical dosing in a 96-well plate.NVS_ADME_hCYP1A1 is one of one assay component(s) measured or calculated from the NVS_ADME_hCYP1A1 assay. It is designed to make measurements of enzyme activity, a form of enzyme reporter, as detected with fluorescence intensity signals by Fluorescence technology.Data from the assay component NVS_ADME_hCYP1A1 was analyzed into 1 assay endpoint. This assay endpoint, NVS_ADME_hCYP1A1, was analyzed in the positive analysis fitting direction relative to Acetonitrile as the negative control and baseline of activity. Using a type of enzyme reporter, loss-of-signal activity can be used to understand changes in the enzymatic activity as they relate to the gene CYP1A1. Furthermore, this assay endpoint can be referred to as a primary readout, because this assay has produced multiple assay endpoints where this one serves a enzymatic activity function. To generalize the intended target to other relatable targets, this assay endpoint is annotated to the cyp intended target family, where the subfamily is xenobiotic metabolism.
Binding assays used specific radioligands (tritiated, iodinated) with non-radioactive competitive displacement ligands in agonist or antagonist protocols (as indicated) and various reference compounds and inhibitors to titrate specific binding to receptors and transporters. Most enzyme assays (CYPs, kinases, phosphatases, proteases, HDACs) used recombinant protein and specific substrates (fluorescence mostly, some colorimetric and radioactive) and inhibitors, followed by a biochemical separation of substrate and product. All assays for the biochemical HTS were initially run in duplicate at a single concentration (10 uM for CYP450 assays and 25 uM for all others). Assay-chemical combinations meeting a pre-defined threshold (e.g., 30% inhibition and other criteria defined below) were then run in singleton concentration-response format with maximum concentration of 20 uM for CYPs and 50 uM for all others. Each assay was run with positive and negative controls, and concurrent controls on every plate. The follow-up (secondary) screen tested active chemical-pairs in concentration series, as well as a few additional assays not tested in the primary screen, some selected negative inactives, and several cases re-run in the concentration series for confirmatory purposes.

[8] = target: human CYP2B6, CYP2B6 (gene 1555) (UniProt P20813); experiment: NVS_ADME_hCYP2B6: NovaScreen (NVS) CYP450-related Enzyme Activity (ADME) Assay for human CYP2B6 (AID 2283101; active = hit-call score of the fitted dose curve at least 0.9, where 1 is the maximum)
How it was run: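 Cell-free recombinant enzyme assay with a fluorogenic substrate; fluorescence intensity read 1 hour after dosing. Loss of signal relative to acetonitrile negative control indicates inhibition. Primary screen run in duplicate at 10 uM, actives then tested in concentration series.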

[9] = target: human CYP19A1, CYP19A1 (gene 1588) (UniProt P11511); experiment: NVS_ADME_hCYP19A1: NovaScreen (NVS) CYP450-related Enzyme Activity (ADME) Assay for human CYP19A1 (AID 2283098; active = hit-call score of the fitted dose curve at least 0.9, where 1 is the maximum;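 for AC50: potency for inhibitors seen as loss of fluorescent enzyme signal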)
How it was run: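 Compounds were first screened at 10 uM in duplicate against purified enzyme, with a fluorogenic substrate and fluorescence intensity detection after 0.5 h. Inhibition appears as reduced signal against acetonitrile control.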

Measured: AC50

human CYP1A1, CYP1A1 (gene 1543), sequence (P04798 whole entry, looked up): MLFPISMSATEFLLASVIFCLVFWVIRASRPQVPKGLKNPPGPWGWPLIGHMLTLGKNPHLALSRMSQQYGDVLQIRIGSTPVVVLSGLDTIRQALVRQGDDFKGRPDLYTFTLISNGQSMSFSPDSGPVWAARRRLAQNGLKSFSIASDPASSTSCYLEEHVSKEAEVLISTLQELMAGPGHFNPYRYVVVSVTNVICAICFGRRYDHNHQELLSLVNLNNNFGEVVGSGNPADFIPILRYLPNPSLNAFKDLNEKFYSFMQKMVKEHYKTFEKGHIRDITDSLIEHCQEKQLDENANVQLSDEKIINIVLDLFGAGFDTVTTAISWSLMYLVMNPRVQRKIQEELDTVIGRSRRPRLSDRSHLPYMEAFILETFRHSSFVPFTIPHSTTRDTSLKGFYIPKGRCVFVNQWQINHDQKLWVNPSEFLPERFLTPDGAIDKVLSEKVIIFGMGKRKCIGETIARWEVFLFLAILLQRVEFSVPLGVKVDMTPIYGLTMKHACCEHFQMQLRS
human CYP19A1, CYP19A1 (gene 1588), sequence (P11511 whole entry, looked up): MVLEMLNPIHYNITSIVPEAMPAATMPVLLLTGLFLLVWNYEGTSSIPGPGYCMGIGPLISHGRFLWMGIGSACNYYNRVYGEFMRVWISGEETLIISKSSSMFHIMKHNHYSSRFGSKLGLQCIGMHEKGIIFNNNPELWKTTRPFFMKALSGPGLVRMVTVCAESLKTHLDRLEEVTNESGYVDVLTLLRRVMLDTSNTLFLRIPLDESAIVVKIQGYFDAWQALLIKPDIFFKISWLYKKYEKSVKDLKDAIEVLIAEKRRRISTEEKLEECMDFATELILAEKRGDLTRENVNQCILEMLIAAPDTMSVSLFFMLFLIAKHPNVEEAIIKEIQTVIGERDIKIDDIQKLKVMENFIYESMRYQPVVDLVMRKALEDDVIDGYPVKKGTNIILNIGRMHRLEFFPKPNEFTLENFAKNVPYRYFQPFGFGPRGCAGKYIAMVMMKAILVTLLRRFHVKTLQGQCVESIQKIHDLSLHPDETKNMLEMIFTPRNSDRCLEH
human CYP2B6, CYP2B6 (gene 1555), sequence (P20813 whole entry, looked up): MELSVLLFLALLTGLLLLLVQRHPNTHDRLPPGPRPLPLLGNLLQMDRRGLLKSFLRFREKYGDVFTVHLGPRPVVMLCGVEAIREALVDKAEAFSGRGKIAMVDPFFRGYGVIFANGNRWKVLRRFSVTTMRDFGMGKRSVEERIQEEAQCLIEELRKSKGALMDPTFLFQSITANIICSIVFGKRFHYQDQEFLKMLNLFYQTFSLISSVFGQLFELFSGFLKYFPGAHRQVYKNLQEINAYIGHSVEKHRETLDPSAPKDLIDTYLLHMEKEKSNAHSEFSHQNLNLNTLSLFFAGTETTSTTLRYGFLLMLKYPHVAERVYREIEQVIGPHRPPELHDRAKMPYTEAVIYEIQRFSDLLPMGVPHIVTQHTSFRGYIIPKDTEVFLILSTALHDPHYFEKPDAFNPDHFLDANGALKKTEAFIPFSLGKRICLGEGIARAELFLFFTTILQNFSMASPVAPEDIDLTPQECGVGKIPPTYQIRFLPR
E-selectin (Homo sapiens), sequence (P16581 whole entry, looked up): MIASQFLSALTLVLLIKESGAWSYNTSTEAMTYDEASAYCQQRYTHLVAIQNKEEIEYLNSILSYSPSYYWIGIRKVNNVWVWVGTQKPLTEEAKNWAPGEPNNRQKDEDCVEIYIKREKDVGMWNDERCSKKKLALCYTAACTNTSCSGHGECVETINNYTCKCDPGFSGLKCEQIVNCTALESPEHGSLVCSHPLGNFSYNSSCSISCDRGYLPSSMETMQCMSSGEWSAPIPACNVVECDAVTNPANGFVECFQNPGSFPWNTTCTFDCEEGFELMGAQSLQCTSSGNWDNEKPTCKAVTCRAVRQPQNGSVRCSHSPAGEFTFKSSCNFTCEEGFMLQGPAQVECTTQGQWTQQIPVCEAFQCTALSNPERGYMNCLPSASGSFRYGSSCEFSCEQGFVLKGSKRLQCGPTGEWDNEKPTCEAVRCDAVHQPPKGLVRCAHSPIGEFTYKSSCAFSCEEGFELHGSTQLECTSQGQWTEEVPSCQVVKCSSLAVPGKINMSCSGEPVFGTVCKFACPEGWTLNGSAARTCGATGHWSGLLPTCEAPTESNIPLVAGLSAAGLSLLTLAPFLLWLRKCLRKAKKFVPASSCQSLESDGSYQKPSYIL

CO/N=C(/C1=NOCCO1)c1ccccc1Oc1ncnc(Oc2ccccc2Cl)c1F
active: [1] 12.7 µM | [2] 34.7 µM | [3] 1.98 µM | [4] 11 µM | [5] 15.8 µM | [6] 18.3 µM

Cc1cc(C)nc(Nc2ccccc2)n1
active: [1] 20 µM | [3] 7.57 µM | [4] 13.8 µM
inactive: [2] | [5] | [6]

Cc1ccc(N=CN(C)C=Nc2ccc(C)cc2C)c(C)c1
active: [1] 26.5 µM | [2] 30.7 µM | [3] 34.9 µM | [5] 21.7 µM | [6] 33.2 µM
inactive: [4]

COc1ccc(-c2ccccc2)cc1NNC(=O)OC(C)C
active: [7] 0.597 µM
not listed: [8] | [9]
inactive: all other assays above

CCOc1nc(C(Cl)(Cl)Cl)ns1
inactive: [2] | [3] | [4] | [5] | [6]
active: [1] 13.3 µM

COc1cc(Cl)c(OC)cc1Cl
not listed: [7] | [8] | [9]
inactive: all other assays above

CC(C)N1C(=O)N(c2ccccc2)CSC1=NC(C)(C)C
active: [1] 27.3 µM | [2] 38.8 µM | [3] 32.2 µM | [4] 26.3 µM | [5] 27.4 µM | [6] 27.8 µM

CCCC(=NOCC)C1=C(O)CC(CC(C)SCC)CC1=O (stereo not drawn)
not listed: [7] | [8] | [9]
inactive: all other assays above

CCCCOCN(C(=O)CCl)c1c(CC)cccc1CC
active: [1] 18.9 µM | [2] 33.9 µM | [3] 33.2 µM | [4] 31 µM | [5] 22.2 µM | [6] 28.6 µM | [8] 8.94 µM

Nc1c(Cl)c(Cl)nc(C(=O)O)c1Cl
inactive: [1] | [2] | [3] | [5] | [6]

Nc1cnn(-c2ccccc2)c(=O)c1Cl
not listed: [7] | [8] | [9]
inactive: all other assays above

Clc1cccc(C(Cl)(Cl)Cl)n1
not listed: [7] | [8] | [9]
inactive: all other assays above

COCc1cnc(C2=NC(C)(C(C)C)C(=O)N2)c(C(=O)O)c1 (stereo not drawn)
not listed: [7] | [8] | [9]
inactive: all other assays above

COC(=O)NC(=S)Nc1ccccc1NC(=S)NC(=O)OC
active: [1] 15.1 µM | [3] 14 µM | [4] 25.1 µM | [5] 19.2 µM
inactive: [2] | [6]

CC(C)Nc1nc(Cl)nc(NC(C)C)n1
inactive: [2] | [3] | [4] | [5] | [6]
active: [1] 4.2 µM

O=C(Nc1ccccc1-c1ccc(Cl)cc1)c1cccnc1Cl
not listed: [7] | [8] | [9]
inactive: all other assays above

COP(=O)(OC)O/C(C)=C/C(=O)N(C)C
inactive: [1] | [2] | [3] | [5] | [6]

CC(C)Oc1cccc(NC(=O)c2ccccc2C(F)(F)F)c1
active: [6] 15.1 µM
not listed: [7] | [8]
inactive: all other assays above

N#Cc1c[nH]cc1-c1cccc2c1OC(F)(F)O2
active: [4] 27.4 µM | [5] 20 µM | [6] 13.1 µM
inactive: [1] | [2] | [3]

COCC(C)N(C(=O)CCl)c1c(C)csc1C (stereo not drawn)
active: [1] 10.7 µM
inactive: [2] | [3] | [4] | [5] | [6]

CC(C)=CC1C(C(=O)OCc2coc(Cc3ccccc3)c2)C1(C)C (stereo not drawn)
active: [1] 16.6 µM | [3] 5.08 µM | [4] 12.7 µM | [5] 15.7 µM | [9] 0.444 µM
inactive: [2] | [6]

C=CCOC(=O)C(C)(C)OC(=O)c1cc(-n2c(=O)cc(C(F)(F)F)n(C)c2=O)ccc1Cl
active: [1] 31.1 µM
inactive: [2] | [3] | [5] | [6]

C=C(C)CN(CC)c1c([N+](=O)[O-])cc(C(F)(F)F)cc1[N+](=O)[O-]
active: [1] 33.7 µM | [3] 30.8 µM | [5] 28.8 µM | [6] 15.2 µM
inactive: [2] | [4]

CC(C)NC(=O)N1CC(=O)N(c2cc(Cl)cc(Cl)c2)C1=O
active: [7] 5.48 µM
not listed: [8]
inactive: all other assays above

CCOc1cc(C(C)(C)C)ccc1C1COC(c2c(F)cccc2F)=N1 (stereo not drawn)
active: [1] 16.5 µM | [2] 36.1 µM | [3] 28.9 µM | [5] 11.9 µM | [6] 22.1 µM

CCCCC(C#N)(Cn1cncn1)c1ccc(Cl)cc1 (stereo not drawn)
active: [9] 0.789 µM | [7] 10.4 µM | [8] 6.49 µM
inactive: all other assays above

CS(=O)(=O)c1ccc(C(=O)C2C(=O)CCCC2=O)c([N+](=O)[O-])c1
not listed: [7] | [8] | [9]
inactive: all other assays above

Cc1cnc(C2=NC(C)(C(C)C)C(=O)N2)c(C(=O)O)c1 (stereo not drawn)
not listed: [7] | [8] | [9]
inactive: all other assays above

N#CN=C1SCCN1Cc1ccc(Cl)nc1
active: [9] 0.933 µM
not listed: [7] | [8]
inactive: all other assays above

COC(=O)NS(=O)(=O)c1ccc(N)cc1
not listed: [7] | [8] | [9]
inactive: all other assays above

OC(c1ccc(Cl)cc1)(c1ccc(Cl)cc1)C(Cl)(Cl)Cl
inactive: [9]
active: [1] 27.2 µM | [2] 34.4 µM | [3] 20 µM | [4] 27.9 µM | [5] 15 µM | [6] 31.8 µM

Cn1c(-c2ccccc2)cc(-c2ccccc2)[n+]1C
active: [1] 4.84 µM | [3] 3.97 µM | [4] 4.04 µM | [5] 3.16 µM
inactive: [2] | [6]

Cc1nc(N(C)C)nc(OC(=O)N(C)C)c1C
not listed: [7] | [8] | [9]
inactive: all other assays above

COP(=S)(OC)SCn1nnc2ccccc2c1=O
active: [1] 10.4 µM | [5] 30.2 µM | [7] 0.363 µM | [8] 0.302 µM
inactive: [2] | [3] | [4] | [6]
